# The campaign covered roughly 69,000 compounds. About 8,600 (12%) showed an effect of 50% or more. Shown is part of a subset that was picked to be rich in strong results.
# Tested on: Plasmodium berghei
# Test: Screen against P. berghei liver stage (PbLuc), transformed with Luciferase, at 10uM
# Format: functional, HepG2
# Conditions: tested at 10 uM
row,Compound,INHIBITION [%]
1,CCc1nc2n(n1)CC(Nc1cc(C)nc3ncnn13)CC2 (stereo not drawn),3.95
2,CCOc1cc(C)nc(N2CCN(C(C)c3nc(C)no3)CC2)n1 (stereo not drawn),18.7
3,O=C(NCCCn1cccn1)C1(c2ccccc2)CCOCC1,16.8
4,CN(Cc1cnn(-c2ccccc2)n1)C1CCCN(c2cccnn2)C1 (stereo not drawn),-19.4
5,CC(NC(=O)N1CCC2(C1)OCCO2)c1cccc(Cl)c1 (stereo not drawn),5.58
6,O=C(O)c1ccc2ccc(N3CCN(CC4CC4)CC3)n2c1,54.1
7,Cc1nc2oc(C(=O)N3CCCC3)c(N)c2c2c1CCCC2,16
8,CCOc1cc2c(cc1CN1CCC3(CC1)CNC(=O)C3)CCC2,39.4
9,Cn1cc(C(=O)NCC2CCN(C(=O)NC3CC3)CC2)cn1,-16
10,CN(C)CC1CN(Cc2ccc(-n3cccn3)cc2)CCO1 (stereo not drawn),15.3
11,CCS(=O)(=O)NC[C@]12COC[C@H]1CN(Cc1cccc(OC)c1)C2,39.2
12,Cc1cccc(CN2C[C@@H]3COC[C@]3(CNC(=O)c3cccn3C)C2)n1,-17.1
13,CC(C)CN1CCc2[nH]cnc2C12CCN(C(=O)c1ccnn1C)CC2,65.8
14,CC(=O)NCCNC(=O)c1cnc2c(c1)nc(-c1ccccc1Cl)n2C,-76.5
15,CCc1nc(C)c(C(=O)NCCNc2cnccn2)s1,4.88
16,COc1ncc(CN(CCCN2CCOCC2)Cc2ccc(C)o2)cn1,30.4
17,Cc1ccc(CCNC(=O)Cn2nc(C)n(Cc3ccccc3)c2=O)o1,13.6

row,Compound,INHIBITION [%]
1,c1ccc(COC[C@H]2CC[C@H]3[C@H](CCN3c3ncccn3)O2)nc1,26.4
2,COc1ccccc1C1CC(=O)Nc2nc(N3CCCCC3)sc21 (stereo not drawn),15.1
3,Cn1ncc2c(NCCOCc3ccccc3)nc(C3CCCC3)nc21,71.2
4,N#CCCCS(=O)(=O)NC1(c2ccc(F)cc2)CC1,26.4
5,COC(=O)CN(C(=O)c1ccc(Cl)cn1)c1cccc(F)c1,33.1
6,CC(Cn1cc(Br)cn1)C(=O)Nc1ccc(Br)cn1 (stereo not drawn),81
7,O=C(c1cccs1)N1CCC2(CC1)CCN(S(=O)(=O)C1CC1)CC2,45.7
8,Cc1cc2c(N3CCC(N(C)Cc4cnn(C)c4)CC3)ncnc2s1,75.7
9,Cc1cc(C2CCCCCN2Cc2cn(C)nc2C)no1 (stereo not drawn),6.32
10,CCCc1nc(CN(CC)C(=O)c2onc3ccccc23)no1,-14.1
11,Cc1ccc(NC2(C(=O)NCCCN)CCCC2)cc1,53.2
12,O=C1CCC2(CCCN(Cc3nnc(C4CC4)o3)C2)CN1CCO (stereo not drawn),34.4
13,COC(=O)c1sccc1NC(=O)C1CCCN1C(=O)c1ccco1 (stereo not drawn),-62.2
14,CC(C)(C)C(=O)NCc1cnn2ccccc12,15.7
15,Cn1c(NCC(O)c2ccc(Cl)cc2)c(C#N)c(=O)n(C)c1=O (stereo not drawn),19.4
16,CCc1nccn1C1CCCN(C(=O)c2cnn3cccnc23)C1 (stereo not drawn),55.4

# Reference: ChEMBL document CHEMBL4513216, “Probing the Open Global Health Chemical Diversity Library for Multistage-Active Starting Points for Next-Generation Antimalarials” (ACS Infect Dis, 2020)
